Results published in the supplement of paper PMC11732987, “Enantioselective OTUD7B fragment discovery through chemoproteomics screening and high-throughput optimisation” (Communications Chemistry, 2025).

Key:
Test in all cases: log2 ratio of Biotin-Ahx-Ub-VS probe labelling (fragment/DMSO); higher = less target engagement (more negative = stronger competition), active = hit call of the paper (q ≤ 0.05, log2 ratio ≤ -1)
Conditions in all cases: compound concentration: 200 uM; treatment time: 3 h
[1] = biological target: T1, OTUD6B (UniProt Q8N6M0)
T1 sequence (whole entry): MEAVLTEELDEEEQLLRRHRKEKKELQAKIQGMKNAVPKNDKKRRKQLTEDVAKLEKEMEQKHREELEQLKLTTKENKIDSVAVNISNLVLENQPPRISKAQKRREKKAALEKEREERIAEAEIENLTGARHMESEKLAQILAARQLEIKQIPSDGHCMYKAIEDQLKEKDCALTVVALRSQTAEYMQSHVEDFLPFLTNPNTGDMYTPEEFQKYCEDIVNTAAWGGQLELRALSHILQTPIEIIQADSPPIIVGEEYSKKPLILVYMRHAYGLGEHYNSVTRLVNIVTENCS
How it was run: (§1)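 Labelling with Biotin-Ahx-Ub-VS (0.5 µM final, 1 h) followed a 3 h triplicate treatment of HEK293T lysate (495 µg per sample, Tris/CHAPS/IGEPAL buffer with protease inhibitors) with fragment at 200 µM or vehicle. Labelled DUBs were NeutrAvidin-enriched, digested with LysC and trypsin, and run by diaPASEF LC-MS/MS. The values, average log2 fragment/vehicle ratios by unpaired t-test, come from global-median-normalised Spectronaut label-free quantities. Proteins with ≥2 unique peptides were used.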

[2] = biological target: T2, OTUD7B (UniProt Q6GQQ9)
T2 sequence (whole entry): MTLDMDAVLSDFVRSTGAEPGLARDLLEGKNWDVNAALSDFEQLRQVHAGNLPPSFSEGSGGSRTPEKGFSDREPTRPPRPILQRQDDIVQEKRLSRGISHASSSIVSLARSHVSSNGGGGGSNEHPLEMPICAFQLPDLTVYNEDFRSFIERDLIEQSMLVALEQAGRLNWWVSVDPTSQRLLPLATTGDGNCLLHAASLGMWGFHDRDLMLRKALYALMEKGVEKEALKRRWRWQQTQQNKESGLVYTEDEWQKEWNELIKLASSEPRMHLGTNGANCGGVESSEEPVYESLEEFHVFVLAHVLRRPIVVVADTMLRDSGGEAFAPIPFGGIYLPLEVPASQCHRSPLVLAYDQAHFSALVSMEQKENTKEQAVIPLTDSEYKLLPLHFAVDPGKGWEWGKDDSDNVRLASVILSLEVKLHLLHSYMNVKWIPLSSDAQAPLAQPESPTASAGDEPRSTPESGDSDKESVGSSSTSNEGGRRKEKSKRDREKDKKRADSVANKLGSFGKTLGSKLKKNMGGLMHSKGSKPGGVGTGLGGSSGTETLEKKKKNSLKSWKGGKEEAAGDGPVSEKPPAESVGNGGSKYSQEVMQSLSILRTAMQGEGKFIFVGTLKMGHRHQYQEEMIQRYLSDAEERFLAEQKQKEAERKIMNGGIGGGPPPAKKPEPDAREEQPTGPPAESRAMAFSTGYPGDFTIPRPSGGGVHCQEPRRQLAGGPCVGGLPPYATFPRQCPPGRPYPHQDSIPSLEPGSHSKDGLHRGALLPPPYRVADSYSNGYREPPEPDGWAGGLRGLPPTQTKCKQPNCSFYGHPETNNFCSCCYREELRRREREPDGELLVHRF
How it was run: as §1

[3] = biological target: PRPF8 (UniProt Q6P2Q9)
How it was run: as §1

[4] = biological target: T3, PSMD7 (UniProt P51665)
T3 sequence (whole entry): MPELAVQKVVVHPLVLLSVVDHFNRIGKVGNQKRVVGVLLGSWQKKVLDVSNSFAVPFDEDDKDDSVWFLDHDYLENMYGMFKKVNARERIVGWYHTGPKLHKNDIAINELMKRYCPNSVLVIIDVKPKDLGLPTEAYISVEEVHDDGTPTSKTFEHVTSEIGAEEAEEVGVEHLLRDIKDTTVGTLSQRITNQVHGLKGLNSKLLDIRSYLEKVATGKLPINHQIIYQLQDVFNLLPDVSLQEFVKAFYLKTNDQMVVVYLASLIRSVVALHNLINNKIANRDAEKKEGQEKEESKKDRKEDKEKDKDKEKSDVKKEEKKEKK
How it was run: as §1

[5] = biological target: UCHL1 (UniProt P09936)
How it was run: as §1

[6] = biological target: T4, UCHL3 (UniProt P15374)
T4 sequence (whole entry): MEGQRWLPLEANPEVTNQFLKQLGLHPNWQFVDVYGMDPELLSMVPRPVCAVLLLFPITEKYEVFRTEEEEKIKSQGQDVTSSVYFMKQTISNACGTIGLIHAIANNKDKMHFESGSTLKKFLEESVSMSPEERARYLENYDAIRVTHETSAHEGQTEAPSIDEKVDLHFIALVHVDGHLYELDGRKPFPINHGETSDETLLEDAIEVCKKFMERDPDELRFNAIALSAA
How it was run: as §1

[7] = biological target: T5, UCHL5 (UniProt Q9Y5K5)
T5 sequence (whole entry): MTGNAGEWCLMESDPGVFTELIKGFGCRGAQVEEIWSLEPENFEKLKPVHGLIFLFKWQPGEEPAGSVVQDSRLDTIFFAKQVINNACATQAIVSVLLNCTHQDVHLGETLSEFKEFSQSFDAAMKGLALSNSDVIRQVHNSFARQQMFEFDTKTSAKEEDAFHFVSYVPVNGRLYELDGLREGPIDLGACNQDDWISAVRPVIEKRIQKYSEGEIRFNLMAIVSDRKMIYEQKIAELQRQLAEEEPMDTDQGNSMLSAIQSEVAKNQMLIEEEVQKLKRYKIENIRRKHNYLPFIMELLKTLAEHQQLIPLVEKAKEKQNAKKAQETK
How it was run: as §1

[8] = biological target: USP10 (UniProt Q14694)
How it was run: as §1

[9] = biological target: T6, USP15 (UniProt Q9Y4E8)
T6 sequence (whole entry): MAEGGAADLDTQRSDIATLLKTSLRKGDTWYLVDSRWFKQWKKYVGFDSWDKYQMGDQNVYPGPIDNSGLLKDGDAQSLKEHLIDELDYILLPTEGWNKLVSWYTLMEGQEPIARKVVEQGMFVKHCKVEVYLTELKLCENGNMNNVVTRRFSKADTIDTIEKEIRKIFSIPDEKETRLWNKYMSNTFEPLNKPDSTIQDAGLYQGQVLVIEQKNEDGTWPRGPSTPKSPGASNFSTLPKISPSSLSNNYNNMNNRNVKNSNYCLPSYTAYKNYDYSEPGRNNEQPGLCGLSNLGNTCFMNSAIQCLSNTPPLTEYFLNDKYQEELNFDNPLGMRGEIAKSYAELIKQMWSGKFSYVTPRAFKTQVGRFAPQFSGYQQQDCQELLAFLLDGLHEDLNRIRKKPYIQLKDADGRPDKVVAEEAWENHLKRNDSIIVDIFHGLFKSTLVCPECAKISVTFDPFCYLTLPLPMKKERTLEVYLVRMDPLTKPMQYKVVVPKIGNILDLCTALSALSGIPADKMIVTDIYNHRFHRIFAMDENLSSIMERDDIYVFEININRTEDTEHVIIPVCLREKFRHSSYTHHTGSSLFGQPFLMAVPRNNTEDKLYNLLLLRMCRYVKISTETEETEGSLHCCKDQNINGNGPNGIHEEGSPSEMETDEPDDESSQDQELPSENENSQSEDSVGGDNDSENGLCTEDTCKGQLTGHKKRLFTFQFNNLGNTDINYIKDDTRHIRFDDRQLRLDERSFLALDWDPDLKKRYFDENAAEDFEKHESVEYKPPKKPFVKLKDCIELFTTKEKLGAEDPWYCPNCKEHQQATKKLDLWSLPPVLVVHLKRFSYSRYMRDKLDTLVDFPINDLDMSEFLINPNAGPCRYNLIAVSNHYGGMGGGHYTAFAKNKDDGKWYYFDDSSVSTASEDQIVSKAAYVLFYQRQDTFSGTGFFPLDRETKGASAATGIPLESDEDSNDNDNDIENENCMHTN
How it was run: as §1

Measured: log2 ratio of Biotin-Ahx-Ub-VS probe labelling

Sequence of USP10 (Q14694 whole entry): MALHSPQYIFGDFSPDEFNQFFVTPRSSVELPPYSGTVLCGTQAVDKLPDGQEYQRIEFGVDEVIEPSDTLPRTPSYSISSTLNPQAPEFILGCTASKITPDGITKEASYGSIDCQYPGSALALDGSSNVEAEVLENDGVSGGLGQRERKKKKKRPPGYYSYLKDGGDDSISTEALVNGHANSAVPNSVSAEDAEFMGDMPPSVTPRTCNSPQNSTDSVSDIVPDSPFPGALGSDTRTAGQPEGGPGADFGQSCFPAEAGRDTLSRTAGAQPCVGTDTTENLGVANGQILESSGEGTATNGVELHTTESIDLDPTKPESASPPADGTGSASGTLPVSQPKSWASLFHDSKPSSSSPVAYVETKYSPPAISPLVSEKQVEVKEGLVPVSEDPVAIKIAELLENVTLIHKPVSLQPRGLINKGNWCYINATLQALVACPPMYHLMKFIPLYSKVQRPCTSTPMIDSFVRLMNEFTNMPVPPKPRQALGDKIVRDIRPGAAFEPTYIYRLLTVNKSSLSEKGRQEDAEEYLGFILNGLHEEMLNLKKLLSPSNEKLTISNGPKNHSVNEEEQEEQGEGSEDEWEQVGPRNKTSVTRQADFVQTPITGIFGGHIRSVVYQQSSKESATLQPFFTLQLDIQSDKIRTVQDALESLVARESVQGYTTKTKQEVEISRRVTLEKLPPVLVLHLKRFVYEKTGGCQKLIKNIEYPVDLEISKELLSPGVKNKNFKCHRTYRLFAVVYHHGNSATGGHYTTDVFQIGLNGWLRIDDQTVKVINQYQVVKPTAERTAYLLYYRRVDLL
Sequence of UCHL1 (P09936 whole entry, looked up): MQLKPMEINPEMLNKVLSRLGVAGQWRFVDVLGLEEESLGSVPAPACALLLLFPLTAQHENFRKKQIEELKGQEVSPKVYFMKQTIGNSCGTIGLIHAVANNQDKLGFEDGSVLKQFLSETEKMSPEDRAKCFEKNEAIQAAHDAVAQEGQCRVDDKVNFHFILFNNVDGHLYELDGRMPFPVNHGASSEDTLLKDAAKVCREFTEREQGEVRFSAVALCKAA

N#Cc1cnn(-c2ccccc2)c1NC(=O)CCl
inactive: [1] -0.394 | [3] -0.0739 | [4] -0.397 | [6] 0.168 | [7] -0.235 | [8] -0.0214 | [9] -0.516
active: [2] -1.83 | [5] -1.35
